Results filed as inconclusive are left out. A call without a number means that no potency is given here. A number with no mark means an inactive call. Calls of active or inactive are those of the source. Unless noted, calls follow the shape of the dose curve; as a rule, active = well fitted curve in the direction sought with a large enough effect in the repeat runs; inconclusive = weak or mixed curves; inactive = no such curve, though single readings can be large; an effect the other way counts as inactive or inconclusive.
Tests used:
[1] = qHTS assay to identify small molecule agonists of the RXR signaling pathway - cell viability counter screen (AID 1159529); also: nearly all actives have a fitted effect of over 50% in size; also: potency is read from the fitted curve at half-maximal effect
Method in brief: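 RXR-alpha-UAS-bla HEK 293T cells in medium with 2% charcoal-stripped FBS were preincubated 5 hr, then exposed to compounds for 16 hr at 37 C. Viability was read as CellTiter-Glo luminescence after 30 min at room temperature.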

[2] = qHTS assay to identify small molecule antagonists of the retinoid acid receptor (RAR) signaling pathway - cell viability counter screen (AID 1159551); also: nearly all actives have a fitted effect of over 35% in size
Method in brief: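 C3RL4 RARE-luciferase line; cpds + retinol 1 uM final, 6 h, 37 C/5% CO2; CellTiter-Glo ATP luminescence, 30 min RT.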

[3] = qHTS assay to identify small molecule antagonists of the retinoic acid receptor (RAR) signaling pathway (AID 1159552; also: nearly all actives have a fitted effect of over 50% in size)
Method in brief: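 RARE-luc C3RL4 cells; cpds + 1 uM (final) retinol, 6 hr, 37 C/5% CO2; luciferase reagent, 30 min RT, luminescence readout. Inhibitors of retinol-driven signal scored.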

[4] = qHTS assay to identify small molecule agonists of the retinoic acid receptor (RAR) signaling pathway (AID 1159553); also: potency is read from the fitted curve at half-maximal effect
Method in brief: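 RARE-luc C3RL4 cells; overnight attachment 37 C/5% CO2; compound (DMSO) 6 hr; luciferase reagent, 30 min RT; luminescence read-out.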

[5] = qHTS assay to identify small molecule antagonists of the estrogen related receptor (ERR) signaling pathway from Tox21 library - cell viability counter screen (AID 1224834); also: nearly all actives have a fitted effect of over 30% in size
Method in brief: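 Multiplexed viability counter screen in ERR cells: 17.5 h compound exposure at 37 C, CellTiter-Fluor added, 30 min at 37 C/5% CO2, fluorescence read.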

[6] = qHTS assay to identify small molecule antagonists of the constitutive androstane receptor (CAR) signaling pathway - cell viability counter screen (AID 1224837); also: nearly all actives have a fitted effect of over 45% in size; also: potency is read from the fitted curve at half-maximal effect
Method in brief: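 Read-out: CellTiter-Fluor fluorescence after 23 hr at 37 C/5% CO2. Cells: HepG2 double-stable for hCAR and CYP2B6-2.2kb. Compounds tested at 15 concentrations in the presence of CITCO, final concentration 50 nM.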

[7] = target: Nuclear receptor subfamily 1 group I member 3 (Homo sapiens) (UniProt Q14994); assay: qHTS assay to identify small molecule antagonists of the constitutive androstane receptor (CAR) signaling pathway (AID 1224838); also: nearly all actives have a fitted effect of over 40% in size; also: potency is read from the fitted curve at half-maximal effect
Method in brief: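 Read-out: ONE-Glo luciferase luminescence after 30 min at room temperature. HepG2-CYP2B6-hCAR double-stable cells, compounds in 15-point titration plus 50 nM CITCO final, 24 h at 37 C/5% CO2.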

[8] = target: Nuclear receptor subfamily 1 group I member 3 (Homo sapiens) (UniProt Q14994); assay: qHTS assay to identify small molecule agonists of the constitutive androstane receptor (CAR) signaling pathway (AID 1224839); also: nearly all actives have a fitted effect of over 15% in size; also: potency is read from the fitted curve at half-maximal effect
Method in brief: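 HepG2 cells stably expressing hCAR and a CYP2B6-2.2kb luciferase reporter were treated with compounds at 15 concentrations plus 0.75 uM PK11195 (final) for 24 h at 37 C; luminescence was read after ONE-Glo addition.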

[9] = qHTS assay to identify small molecule antagonists of the estrogen related receptor signaling pathway with the pleiotropic PPARgamma coactivator (PGC) from Tox21 10K library - cell viability counter screen (AID 1224840; active = well fitted cell-killing curve with a large enough effect in the repeat runs, not every such curve was filed as active; also: nearly all actives have a fitted effect of over 40% in size)
Method in brief: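 Fluorescence read-out of CellTiter-Fluor viability reagent, added after cells had been exposed to compound in DMSO for 17.5 h at 37 C; 30 min development at 37 C/5% CO2. Cells: PGC/ERR line, 2,000/well.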

[10] = target: Luciferin 4-monooxygenase (Photinus pyralis) (UniProt P08659); assay: qHTS assay to identify small molecule inhibitors of firefly luciferase (AID 1224835); also: nearly all actives have a fitted effect of over 25% in size; also: potency is read from the fitted curve at half-maximal effect
Method in brief: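 Inhibition of purified Photinus luciferase is measured by luminescence. Substrate levels (D-luciferin, ATP) sit at their KM values. Each compound is tested in a concentration series.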

[11] = qHTS assay to identify small molecule agonists of the constitutive androstane receptor (CAR) signaling pathway - cell viability counter screen (AID 1224836); also: series mostly up to about 92 µM; nearly all actives have a fitted effect of over 45% in size
Method in brief: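 HepG2 cells stably carrying hCAR and a CYP2B6-2.2kb reporter were plated 4 h, then given compounds at 15 concentrations plus PK11195 (final 0.75 uM). After 23 h at 37 C, viability was read by CellTiter-Fluor fluorescence.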

[12] = qHTS assay to identify small molecule antagonists of the estrogen related receptor signaling pathway with the pleiotropic PPARgamma coactivator (PGC) from Tox21 10K library (AID 1224841; call rule not given here; also: actives are mostly falling curves and most rising ones were filed inactive; nearly all actives have a fitted effect of over 50% in size; also: potency is read from the fitted curve at half-maximal effect)
Method in brief: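 Luminescence read-out (One-Glo luciferase reagent, 30 min at room temperature) from PGC/ERR cells exposed to DMSO-dissolved test compounds for 18 h at 37 C; cells, 2,000 per well, had been preincubated 6 h before compound transfer.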

[13] = qHTS assay to identify small molecule agonists of the estrogen related receptor signaling pathway with the pleiotropic PPARgamma coactivator (PGC) from Tox21 10K library (AID 1224842); also: nearly all actives have a fitted effect of over 15% in size; also: potency is read from the fitted curve at half-maximal effect
Method in brief: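 Luminescence from One-Glo (30 min, room temperature) measured after PGC/ERR cells had 18 h at 37 C with pinned compound (23 nL in DMSO). Cells had been seeded at 2,000 per well and pre-incubated 6 h.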

[14] = qHTS assay to identify small molecule antagonists of the estrogen related receptor (ERR) signaling pathway - cell viability counter screen (AID 1224818); also: series mostly up to about 46 µM
Method in brief: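 Fluorescence from CellTiter-Fluor, read 30 min after reagent addition at 37 C, measured viability of ERR cells exposed to compounds for 17.5 h. Cells had settled 6 h before dosing.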

[15] = qHTS assay to identify small molecule antagonists of the estrogen related receptor signaling pathway with the pleiotropic PPARgamma coactivator (PGC) cell viability counter screen (AID 1224822; also: series mostly up to about 46 µM)
Method in brief: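 Fluorescence read-out of CellTiter-Fluor after 30 min at 37 C; PGC/ERR cells, 2,000 per well, had been exposed to DMSO-dissolved compounds for 17.5 h following a 6 h pre-incubation.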

[16] = qHTS assay to identify small molecule antagonists of the estrogen related receptor (ERR) signaling pathway (AID 1224819; also: series mostly up to about 46 µM; nearly all actives have a fitted effect of over 50% in size)
Method in brief: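 Luminescence readout (One-Glo, 30 min, RT) of ERR cell line after 18 h compound exposure at 37 C; cells seeded 2,000/well, pre-incubated 6 h, compounds pinned from DMSO stocks.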

[17] = qHTS assay to identify small molecule agonists of the estrogen related receptor (ERR) signaling pathway (AID 1224820)
Method in brief: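 After 6 h plating (2,000 cells/well) and 18 h compound treatment at 37 C, ERR cells were lysed with One-Glo and luminescence read after 30 min at room temperature.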

[18] = tested on: estrogen-related receptor alpha (ERRalpha) with PGC-1alpha coactivator, human; assay: qHTS assay to identify small molecule antagonists of the estrogen related receptor signaling pathway with the pleiotropic PPARgamma coactivator (PGC) (AID 1224821; calls by dose curve)
Method in brief: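 Luminescence from One-Glo luciferase reagent (30 min, room temperature) measured after 18 h compound treatment at 37 °C. Cells carry the PGC/ERR reporter and were seeded 6 h prior to dosing.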

[19] = qHTS assay to identify small molecule agonists of the estrogen related receptor signaling pathway with the pleiotropic PPARgamma coactivator (PGC) (AID 1224823)
Method in brief: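 Luminescence from One-Glo reagent (30 min, room temperature) was read after 18 h compound treatment at 37 C of PGC/ERR cells plated 6 h beforehand; compounds delivered in DMSO by pin tool.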

Chain of Luciferin 4-monooxygenase (Photinus pyralis) (P08659 whole entry, looked up): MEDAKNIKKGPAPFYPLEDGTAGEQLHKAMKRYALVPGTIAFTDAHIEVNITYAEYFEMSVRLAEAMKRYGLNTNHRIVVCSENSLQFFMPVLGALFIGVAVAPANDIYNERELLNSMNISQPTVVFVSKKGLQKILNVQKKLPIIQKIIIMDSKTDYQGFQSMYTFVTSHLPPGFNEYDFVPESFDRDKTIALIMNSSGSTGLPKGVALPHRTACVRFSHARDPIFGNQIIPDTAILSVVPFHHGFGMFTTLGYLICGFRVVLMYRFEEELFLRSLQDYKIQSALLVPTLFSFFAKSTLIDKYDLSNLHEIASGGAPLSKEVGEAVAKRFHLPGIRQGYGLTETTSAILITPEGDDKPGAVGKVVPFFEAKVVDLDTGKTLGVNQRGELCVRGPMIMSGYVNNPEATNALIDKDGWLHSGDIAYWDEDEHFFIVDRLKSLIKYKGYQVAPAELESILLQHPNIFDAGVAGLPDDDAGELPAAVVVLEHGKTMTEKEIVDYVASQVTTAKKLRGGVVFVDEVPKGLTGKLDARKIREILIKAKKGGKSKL
Chain of Nuclear receptor subfamily 1 group I member 3 (Homo sapiens) (Q14994 whole entry, looked up): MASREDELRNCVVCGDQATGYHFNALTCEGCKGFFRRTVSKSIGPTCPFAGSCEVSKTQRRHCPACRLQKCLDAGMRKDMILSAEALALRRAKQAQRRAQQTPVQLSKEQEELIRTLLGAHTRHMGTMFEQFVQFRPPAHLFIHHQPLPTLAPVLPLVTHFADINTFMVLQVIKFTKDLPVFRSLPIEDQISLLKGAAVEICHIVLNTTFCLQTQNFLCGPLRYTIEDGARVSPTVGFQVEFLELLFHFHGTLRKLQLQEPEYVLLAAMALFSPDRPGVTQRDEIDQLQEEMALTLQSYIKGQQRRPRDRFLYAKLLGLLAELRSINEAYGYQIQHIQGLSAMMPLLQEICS

Row | Structure (SMILES) | Potency [1] | outcome [2] | Potency [3] | Potency [4] | Potency [5] | Potency [6] | Potency [7] | Potency [8] | Potency [9] | Potency [10] | Potency [11] | Potency [12] | Potency [13] | outcome [14] | outcome [15] | outcome [16] | outcome [17] | outcome [18] | outcome [19]
1 | Cc1cc(NS(=O)(=O)c2ccc(N)cc2)nc(C)n1 | inactive | inactive | inactive | inactive | inactive | inactive | inactive | 11.9 µM (active) | inactive | – | – | – | – | – | – | – | – | – | –
2 | CC1=C2[C@H](/C=C(\C)C(=O)O)CC[C@@H](C)[C@H]2CC1 | 45.3 µM (active) | inactive | inactive | – | inactive | inactive | inactive | – | inactive | inactive | inactive | inactive | inactive | – | – | – | – | – | –
3 | CCCCCCCOC(=O)CCC | inactive | inactive | inactive | inactive | inactive | inactive | – | inactive | inactive | inactive | inactive | inactive | inactive | – | – | – | – | – | –
4 | NNS(=O)(=O)c1ccc(Oc2ccc(S(=O)(=O)NN)cc2)cc1 | inactive | inactive | inactive | inactive | inactive | inactive | – | – | inactive | inactive | inactive | inactive | inactive | – | – | – | – | – | –
5 | CCCCCOc1ccc(C2SC(=O)NC2=O)cc1OCC (centres undefined) | inactive | inactive | inactive | 21.1 µM (active) | inactive | inactive | – | – | inactive | – | inactive | – | – | – | – | – | – | – | –
6 | CC(C)=CCCC(C)CCOC=O (centres undefined) | inactive | inactive | inactive | – | inactive | inactive | – | inactive | inactive | – | inactive | – | – | – | – | – | – | – | –
7 | CCCc1c2oc(C(=O)O)cc(=O)c2cc2c(=O)cc(C(=O)O)n(CC)c12 | inactive | inactive | inactive | – | inactive | inactive | – | inactive | inactive | inactive | inactive | inactive | inactive | – | – | – | – | – | –
8 | CCCCc1ccc2nc(NC(=O)OC)[nH]c2c1 | inactive | inactive | inactive | 8.41 µM (active) | – | inactive | inactive | 5.96 µM (active) | inactive | 3.47 µM (active) | inactive | inactive | 3.76 µM (active) | – | – | – | – | – | –
9 | CCC/C=C/CO | inactive | inactive | – | inactive | inactive | inactive | inactive | inactive | inactive | inactive | inactive | – | – | – | – | – | – | – | –
10 | ICCc1ccccc1 | – | inactive | – | – | inactive | inactive | – | – | inactive | – | inactive | inactive | inactive | – | – | – | – | – | –
11 | Cc1ccccc1C(=O)Nc1ccc(C(=O)N2CCCC(O)c3cc(Cl)ccc32)c(C)c1 (centres undefined) | inactive | inactive | – | inactive | – | inactive | inactive | inactive | inactive | – | inactive | inactive | inactive | – | – | – | – | – | –
12 | NC1=NCC2c3ccccc3Cc3ccccc3N12 (centres undefined) | inactive | inactive | – | – | inactive | inactive | inactive | inactive | inactive | – | inactive | – | – | inactive | inactive | – | – | – | –
13 | CCCCCCCCCCCCCCCCOP(=O)([O-])OCC[N+](C)(C)C | – | inactive | inactive | inactive | inactive | inactive | – | inactive | inactive | inactive | inactive | inactive | inactive | – | – | – | – | – | –
14 | C[C@]12C(=O)OC(=O)[C@H]1[C@H]1C=C[C@@H]2C1 | – | inactive | inactive | – | inactive | inactive | inactive | inactive | inactive | inactive | inactive | inactive | inactive | – | – | – | – | – | –
15 | CCCCNC(=S)NCCCC | inactive | inactive | inactive | – | – | 48.6 µM (active) | – | inactive | – | inactive | – | – | inactive | – | – | – | – | – | –
16 | C=CC(C)(O)CC/C=C(\C)CCC=C(C)C (centres undefined) | inactive | inactive | – | – | inactive | inactive | – | – | inactive | – | inactive | – | – | – | – | – | – | – | –
17 | CCc1cc(Cl)c(OC)c(C(=O)NC[C@@H]2CCCN2CC)c1O | – | inactive | – | – | inactive | inactive | – | inactive | inactive | inactive | – | inactive | inactive | – | – | – | – | – | –
18 | CN1CCN(C2=Nc3ccccc3Oc3ccc(Cl)cc32)CC1 | – | inactive | inactive | inactive | – | inactive | inactive | – | inactive | inactive | – | – | inactive | inactive | inactive | inactive | inactive | inactive | inactive
19 | Cc1cc2nc(N)sc2cc1C | – | inactive | inactive | 1.38 µM (active) | inactive | inactive | inactive | 2.19 µM (active) | inactive | – | inactive | – | – | – | – | – | – | – | –
20 | Cc1nc(-c2ccccn2)ncc1C(=O)Nn1cc(C)c2cc(F)ccc21 | – | inactive | inactive | – | inactive | 24.3 µM (active) | 13.7 µM (active) | inactive | – | inactive | – | 38.6 µM (active) | inactive | – | – | – | – | – | –
21 | Cc1c(N)cccc1N | inactive | inactive | – | – | inactive | inactive | inactive | inactive | inactive | inactive | inactive | – | – | – | – | – | – | – | –
22 | Cc1nc(N)nc(N)c1-c1ccc(Cl)c(Cl)c1 | – | inactive | inactive | inactive | – | – | – | – | – | inactive | inactive | 0.841 µM (active) | inactive | – | – | – | – | – | –
23 | CCCCCCCCCC#N | – | inactive | – | – | inactive | inactive | inactive | inactive | inactive | inactive | inactive | inactive | inactive | – | – | – | – | – | –
24 | CC(C)NC[C@@H](O)COc1cccc2ccccc12 | – | inactive | inactive | inactive | inactive | inactive | inactive | inactive | inactive | – | inactive | – | – | – | – | – | – | – | –
